A number with no mark means an inactive call. Calls of active or inactive are those of the source.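 The calls were made as follows: active = response relative to DMSO over 150%; inconclusive = yeast strain with under 70 recorded events; inactive = the rest.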
assay: yeast AGP1-GFP fluorescence change, single-dose confirmation – cell-based, flow cytometry, S. cerevisiae, cherry pick set 3 (AID 504334);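 also: median GFP fluorescence per well by flow cytometry over the all cells gate; ratio of sample to mean DMSO control signal so DMSO = 100% not 0%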; conditions: S. cerevisiae AGP1-GFP strain, 3 h, at 10 µM, hits give high values

Row | Compound | percent response vs DMSO
1 | CC(=O)C(Cl)C(=O)Nc1ccccc1 (stereo not given) | 105%
2 | Oc1c(Br)cc(Br)c2cccnc12 | 109%
3 | COc1cccc2c(Cl)c(CCCl)c(C)nc12 | 99.8%
4 | C=CCNc1ncnc2ccc(Br)cc12 | 101%
5 | Cn1cccc1C(=O)Nc1nc(-c2ccccn2)cs1 | 99.1%
6 | CCC(=O)Nn1cnc2c(c1=O)C1(CCCCC1)Cc1ccccc1-2 | 102%
7 | Cc1nc(Nc2ccc(Cl)cc2)c(C#N)c(=O)[nH]1 | 101%
8 | FC(F)Oc1cccc2cccnc12 | 96.4%
9 | C/C(=C\C(=O)c1ccccc1)Nc1ccc(O)cc1 | 98.4%
10 | CC1=CN2C(=N)/C(=C/c3ccc([N+](=O)[O-])o3)C(=O)N=C2S1 | 569% (active)
11 | CCc1sc(C(=O)Nc2nc(-c3ccccn3)cs2)cc1C | 111%
12 | CC(C)Nc1ncnc2ccc(Br)cc12 | 99.4%
13 | Cc1nc2c(O)cccc2cc1CO | 99.1%
14 | C[n+]1cccc2cccc([O-])c21 | 98.8%
15 | Cc1ccc2c(Cl)cc(Cl)c(OCC(=O)O)c2n1 | 109%
16 | Cc1cccc(N/C=C/C(=O)c2ccc(Cl)cc2)c1 | 95.4%
17 | CN(C)CCCNc1cc(O)c2ncccc2c1 | 105%
18 | CCC(C)Nc1nc(N)c([N+](=O)[O-])c(Nc2ccccc2OC)n1 (stereo not given) | 104%
19 | O=C(Nc1cccc2ccccc12)ON=C1CCCCC1 | 99.8%
20 | COc1ccc(OC)c(Nc2nc(NCCC(C)C)nc(N)c2[N+](=O)[O-])c1 | 98.4%
